{"source": "paper PMC4336329", "about": "(PLoS ONE, 2015)", "note": "About 14,000 (4.5%) of roughly 310,000 compounds showed an effect of 50% or more. Effects have a minus sign here. This excerpt belongs to a sample that is enriched for strong results.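 Also: peak tail current of the secondary pulse compared with the same well before compound.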"}
{"target": "human ether-à-go-go-related gene (hERG) potassium channel (human, UniProt Q12809)", "sequence (Q12809 whole entry, looked up)": "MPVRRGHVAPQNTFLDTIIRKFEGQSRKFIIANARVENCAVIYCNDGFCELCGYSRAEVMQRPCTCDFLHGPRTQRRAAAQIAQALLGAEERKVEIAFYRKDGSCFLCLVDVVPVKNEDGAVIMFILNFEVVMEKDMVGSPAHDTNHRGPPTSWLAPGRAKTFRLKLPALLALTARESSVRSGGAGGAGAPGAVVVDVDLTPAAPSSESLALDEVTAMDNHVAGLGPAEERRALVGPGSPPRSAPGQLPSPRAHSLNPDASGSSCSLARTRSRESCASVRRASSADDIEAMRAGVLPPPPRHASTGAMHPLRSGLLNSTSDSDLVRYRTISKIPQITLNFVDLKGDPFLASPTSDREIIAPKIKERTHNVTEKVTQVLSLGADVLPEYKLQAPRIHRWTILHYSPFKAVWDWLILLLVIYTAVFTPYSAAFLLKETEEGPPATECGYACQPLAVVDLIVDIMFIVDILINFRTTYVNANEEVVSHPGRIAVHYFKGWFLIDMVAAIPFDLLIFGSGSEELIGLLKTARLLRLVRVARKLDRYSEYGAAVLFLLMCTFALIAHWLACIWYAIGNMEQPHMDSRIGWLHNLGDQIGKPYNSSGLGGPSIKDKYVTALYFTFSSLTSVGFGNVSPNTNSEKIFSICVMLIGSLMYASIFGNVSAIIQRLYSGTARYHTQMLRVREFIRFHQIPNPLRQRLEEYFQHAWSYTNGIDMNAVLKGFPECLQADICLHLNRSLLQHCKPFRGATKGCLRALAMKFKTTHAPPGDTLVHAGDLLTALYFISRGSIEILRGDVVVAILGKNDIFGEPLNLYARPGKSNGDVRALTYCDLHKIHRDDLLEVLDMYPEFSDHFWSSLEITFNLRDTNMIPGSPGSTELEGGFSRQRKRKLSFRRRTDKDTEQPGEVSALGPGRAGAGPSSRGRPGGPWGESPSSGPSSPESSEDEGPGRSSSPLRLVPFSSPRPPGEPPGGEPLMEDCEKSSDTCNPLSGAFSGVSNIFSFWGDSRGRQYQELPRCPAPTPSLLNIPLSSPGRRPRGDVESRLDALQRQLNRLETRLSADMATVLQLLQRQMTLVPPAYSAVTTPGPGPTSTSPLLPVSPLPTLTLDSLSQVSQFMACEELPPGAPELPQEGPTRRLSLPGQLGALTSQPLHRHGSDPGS", "assay": "primary screen, population patch clamp on CHO cells stably expressing hERG; higher = less effect of the substance", "units": {"hERG current change (%, negative = inhibition) at 10uM": "%"}}
{"smiles": "O=C(Nc1ccccc1)c1ccccc1Oc1ccc(C(F)(F)F)cc1[N+](=O)[O-]", "hERG current change (%, negative = inhibition) at 10uM": 9.75}
{"smiles": "Cc1cc(C)nc(SCCCNCc2ccc(Br)cc2)n1.Cl", "hERG current change (%, negative = inhibition) at 10uM": -36.1}
{"smiles": "Cc1ccc(-c2noc(C3CCCN(C(=O)c4ccccc4Br)C3)n2)o1", "note": "(centres unmarked)", "hERG current change (%, negative = inhibition) at 10uM": -42.6}
{"smiles": "O=C(Nc1ccnn1C1CCN(Cc2ccccc2OC(F)F)CC1)c1cccc(F)c1", "hERG current change (%, negative = inhibition) at 10uM": -52.4}
{"smiles": "CC(Oc1coc(CN2CCN(C(=O)c3ccco3)CC2)cc1=O)c1ccccc1", "note": "(centres unmarked)", "hERG current change (%, negative = inhibition) at 10uM": 11.5}
{"smiles": "Cc1cccc(NC(=O)c2ccc([N+](=O)[O-])cc2Cl)n1", "hERG current change (%, negative = inhibition) at 10uM": -22.8}
{"smiles": "CCCc1nnc(SCC(=O)N2CCCC2)n1Cc1ccco1", "hERG current change (%, negative = inhibition) at 10uM": 1.2}
{"smiles": "O=C(c1n[nH]c(=O)c2ccccc12)N1CCN(Cc2ccc3c(c2)OCO3)CC1", "hERG current change (%, negative = inhibition) at 10uM": 2.15}
{"smiles": "COc1ccc(Cl)cc1C(=O)OCC(=O)NCc1cccs1", "hERG current change (%, negative = inhibition) at 10uM": -28.1}
{"smiles": "CCC1=NN2C(=N)/C(=C/c3cc(C)n(-c4ccccc4)c3C)C(=O)N=C2S1", "hERG current change (%, negative = inhibition) at 10uM": 16.2}
{"smiles": "COc1ccc(C(N)=O)cc1NC(=O)c1cccc(F)c1", "hERG current change (%, negative = inhibition) at 10uM": 18.9}
{"smiles": "CCOC(=O)c1cc(-c2ccccc2C)n(CC2CC(c3cccc([N+](=O)[O-])c3)=NO2)n1", "note": "(centres unmarked)", "hERG current change (%, negative = inhibition) at 10uM": 0.113}
{"smiles": "CCOC(=O)c1c(OCCO)nn(-c2ccccc2)c1N", "hERG current change (%, negative = inhibition) at 10uM": 14.1}
{"smiles": "Clc1ccccc1OCCN1CCCCC1", "hERG current change (%, negative = inhibition) at 10uM": -16.2}
{"smiles": "COc1cccc(-c2nnc(NC(=O)c3ccc4ncsc4c3)o2)c1", "hERG current change (%, negative = inhibition) at 10uM": -8.13}
{"smiles": "Cc1ccc(N2CC(C(=O)NCc3n[nH]c(=O)c4ccccc34)CC2=O)cc1C", "note": "(centres unmarked)", "hERG current change (%, negative = inhibition) at 10uM": -13.5}
{"smiles": "Cc1cccn2c(=O)c3cc(S(=O)(=O)c4ccc(F)cc4)c(=N)n(Cc4ccco4)c3nc12", "hERG current change (%, negative = inhibition) at 10uM": -34.8}
{"smiles": "O=C(O)c1c(C(=O)O)c(-c2ccc(Br)cc2)n2c1CSC2", "hERG current change (%, negative = inhibition) at 10uM": 15}
{"smiles": "Cc1ccc2c(c1)C1CN(C)CCC1N2CC(=O)N(C)c1ccccc1", "note": "(centres unmarked)", "hERG current change (%, negative = inhibition) at 10uM": 6.34}
{"smiles": "CC(C)(C)OC(=O)N1CCCN(C(=O)Nc2cccc(Cl)c2)CC1", "hERG current change (%, negative = inhibition) at 10uM": -4.88}
{"smiles": "OCC1(CCc2ccccc2)CCN(Cc2c(F)ccc(F)c2F)CC1", "hERG current change (%, negative = inhibition) at 10uM": -36.9}
{"smiles": "CCOC(=O)c1c(NC(C)=O)sc2c(OCC(O)CNC(C)(C)C)c(Br)ccc12", "note": "(centres unmarked)", "hERG current change (%, negative = inhibition) at 10uM": -11.8}
{"smiles": "O=C(O)CCc1nc2cc(C(F)(F)F)ccc2n(Cc2ccccc2)c1=O", "hERG current change (%, negative = inhibition) at 10uM": 23.8}
{"smiles": "CC(C)c1ccc(OCCCN2CCCC2)cc1", "hERG current change (%, negative = inhibition) at 10uM": -67.1}
{"smiles": "O=C(CSc1ccccc1)Nc1nccs1", "hERG current change (%, negative = inhibition) at 10uM": -3.78}
{"smiles": "CCCn1ncc(CN2CCCC(C(=O)c3cccc(OC)c3)C2)c1C", "note": "(centres unmarked)", "hERG current change (%, negative = inhibition) at 10uM": -67.8}
{"smiles": "CC1CCCN(CCC(=O)Nc2ccc(F)c(F)c2)C1", "note": "(centres unmarked)", "hERG current change (%, negative = inhibition) at 10uM": -30.1}
{"smiles": "O=C(NCc1ccc(F)cc1)c1ccc2c(=O)n3c(nc2c1)CCCCC3", "hERG current change (%, negative = inhibition) at 10uM": -36.7}
{"smiles": "CCCCCn1c(CCCNC(=O)CC)nc2ccccc21", "hERG current change (%, negative = inhibition) at 10uM": -65.9}
{"smiles": "CCCCCCn1c(SCCN2CCOCC2)nc2c1c(=O)[nH]c(=O)n2C", "hERG current change (%, negative = inhibition) at 10uM": -74.6}
{"smiles": "O=C(CCNS(=O)(=O)c1ccc(OC(F)(F)F)cc1)N1CCN(C/C=C/c2ccccc2)CC1", "hERG current change (%, negative = inhibition) at 10uM": -81.5}
{"smiles": "O=C(CSc1nc2cc(C(=O)O)ccc2c(=O)n1-c1ccc(F)cc1)Nc1ccc(F)c(F)c1F", "hERG current change (%, negative = inhibition) at 10uM": 1.54}
{"smiles": "O=C(CN(CCc1ccccc1)S(=O)(=O)c1ccc(Cl)cc1)N/N=C/c1ccccc1C(=O)O", "hERG current change (%, negative = inhibition) at 10uM": 14.6}
{"smiles": "CCCCn1c(NCc2cccs2)nc2ccccc21", "hERG current change (%, negative = inhibition) at 10uM": -55.9}
{"smiles": "Cc1ccc(O)c(Nc2ncnc3ccccc23)c1.Cl", "hERG current change (%, negative = inhibition) at 10uM": 11.8}
{"smiles": "Cl.N[C@@H](CO)c1nnc([C@H](CC(=O)O)NC(=O)C2CCNCC2)o1", "hERG current change (%, negative = inhibition) at 10uM": 16.7}
{"smiles": "COc1ccc(OCc2cc(C(=O)N3CCN(C4CCCC4)CC3)no2)c(Cl)c1", "hERG current change (%, negative = inhibition) at 10uM": -29.6}
{"smiles": "CN(C)CCN(C(=O)c1ccc2ccccc2c1)c1nc2c(F)cc(F)cc2s1.Cl", "hERG current change (%, negative = inhibition) at 10uM": 3.41}
{"smiles": "Cc1cc(C)cc(Nc2cnn(C34CC5CC(CC(CC(=O)O)(C5)C3)C4)c(=O)c2Cl)c1", "hERG current change (%, negative = inhibition) at 10uM": 5.39}
{"smiles": "O=C(NCCC1=CCCCC1)c1cc(COc2ccc(F)cc2Cl)on1", "hERG current change (%, negative = inhibition) at 10uM": 10.4}
{"smiles": "Cc1c(NC(=O)COC(=O)c2ccc(Br)o2)c(=O)n(-c2ccccc2)n1C", "hERG current change (%, negative = inhibition) at 10uM": 13.8}
{"smiles": "C/C(=N\\OCC(=O)Nc1cc(C)cc(C)c1)c1ccc2c(c1)OCCO2", "hERG current change (%, negative = inhibition) at 10uM": -13}
{"smiles": "Cc1ccc(-n2c(C)c3c(C)nnc(C)c3c2C)cc1C", "hERG current change (%, negative = inhibition) at 10uM": -34}
{"smiles": "CCOC(=O)C1(CCOc2ccccc2)CCN(CC(O)CO)CC1", "note": "(centres unmarked)", "hERG current change (%, negative = inhibition) at 10uM": -26.9}
{"smiles": "CC(=O)Nc1ccc(Nc2ncnc3c2cnn3-c2cccc(C)c2)cc1", "hERG current change (%, negative = inhibition) at 10uM": 10}
{"smiles": "O=C(COc1ccccc1)NCC1(N2CCCCC2)CCCCC1", "hERG current change (%, negative = inhibition) at 10uM": -30}
{"smiles": "CC(C)Cc1nc2oc3c(NCC4CCCO4)ncnc3c2c2c1CCC2", "note": "(centres unmarked)", "hERG current change (%, negative = inhibition) at 10uM": -35.8}
{"smiles": "CCCOC(=O)CSc1nc(N2CCOCC2)c2c(c1C#N)CC(C)(C)OC2", "hERG current change (%, negative = inhibition) at 10uM": -40.5}
{"smiles": "Cc1ccc2nc(-c3ccccc3O)c(Nc3ccc4c(c3)OCCO4)n2c1", "hERG current change (%, negative = inhibition) at 10uM": 9.98}
{"smiles": "CC1CCCC(C)N1C(=O)COC(=O)c1nn(C)c(=O)c2ccccc12", "note": "(centres unmarked)", "hERG current change (%, negative = inhibition) at 10uM": 1.93}
{"smiles": "O=C1CC(N2CCN(c3ccccn3)CC2)C(=O)N1c1ccc(F)cc1", "note": "(centres unmarked)", "hERG current change (%, negative = inhibition) at 10uM": 14.7}
{"smiles": "CC(C(=O)OCC(=O)c1ccc([N+](=O)[O-])cc1)N1C(=O)C2C3CCC(C3)C2C1=O", "note": "(centres unmarked)", "hERG current change (%, negative = inhibition) at 10uM": -54}
{"smiles": "CCc1ccc(C(C)NC(=O)/C(C#N)=C\\c2cn[nH]c2-c2ccccc2)cc1", "note": "(centres unmarked)", "hERG current change (%, negative = inhibition) at 10uM": -1.91}
{"smiles": "CCCSc1nc2cc(OC)c(OC)cc2c(=N)n1CCCN1CCOCC1", "hERG current change (%, negative = inhibition) at 10uM": -74.6}
{"smiles": "CC(C)(C)CC(=O)Nc1nnc(SCC(=O)NC2CCCCC2)s1", "hERG current change (%, negative = inhibition) at 10uM": -36.5}
{"smiles": "Cc1[nH]c2ccccc2c1C(=O)COC(=O)c1ccc[n+]([O-])c1", "hERG current change (%, negative = inhibition) at 10uM": 0.499}
{"smiles": "O=C(CCN1CCN(C/C=C/c2ccccc2)CC1)Nc1ccc(Cl)cc1", "hERG current change (%, negative = inhibition) at 10uM": -78.2}
{"smiles": "O=C(NCCOc1ccccc1)C1CCC(=O)N(CCc2ccccn2)C1", "note": "(centres unmarked)", "hERG current change (%, negative = inhibition) at 10uM": -11.9}
{"smiles": "CCCn1c(=N)c(C(=O)NC2CCCC2)cc2c(=O)n3cccc(C)c3nc21", "hERG current change (%, negative = inhibition) at 10uM": -77.4}
